Source: PubChem BioAssay AID1159580 (chemical genetic matrix, 2015)
The campaign covered roughly 5,500 compounds. About 2,000 (36%) were called active. Not shown: some 18% with an inconclusive outcome. Rule as the data show it: active = normalized growth mostly below about 0.91 (no sharp cut-off); inconclusive = no clear call, values can overlap the other calls; inactive = mostly above about 0.92. The list shows a part of the results.

Assay: chemical genetic growth profiling, strain panel (AID 1159580);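 also: tested at 20 µM; growth read once vehicle control cultures reached saturation at 30 °C; 1 = growth at the plate median or of vehicle wells; lower values mean less growth of the strain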
Settings: S. cerevisiae deletion strains, growth OD

Measured: normalized growth

CN(C)CCc1c[nH]c2ccc(C[C@H]3COC(=O)N3)cc12
inactive: locus YAL021C, strain ccr4, stronger effect = lower value 1.02 | locus YAL026C, strain drs2, stronger effect = lower value 1.01 | locus YAL030W, strain snc1, stronger effect = lower value 1.01 | locus YBL061C, strain skt5, stronger effect = lower value 1.01 | locus YBR009C, strain hhf1, stronger effect = lower value 1.01 | locus YBR023C, strain chs3, stronger effect = lower value 1.01 | locus YBR171W, strain sec66, stronger effect = lower value 1.02 | locus YBR231C, strain swc5, stronger effect = lower value 0.993 | locus YBR279W, strain paf1, stronger effect = lower value 1.01 | locus YCL011C, strain gbp2, stronger effect = lower value 1.01 | locus YCL016C, strain dcc1, stronger effect = lower value 1 | locus YCL061C, strain MRC1, stronger effect = lower value 1.01 | locus YCL069W, strain vba3, stronger effect = lower value 1.01 | locus YCR088W, strain abp1, stronger effect = lower value 1.01 | locus YDL005C, strain med2, stronger effect = lower value 1.01 | locus YDL040C, strain nat1, stronger effect = lower value 1.01 | locus YDR001C, strain nth1, stronger effect = lower value 1.01 | locus YDR069C, strain doa4, stronger effect = lower value 1.02 | locus YDR137W, strain rgp1, stronger effect = lower value 0.993 | locus YDR159W, strain sac3, stronger effect = lower value 1.04 | locus YDR195W, strain ref2 0.978 | locus YDR297W, strain sur2, stronger effect = lower value 1.01 | locus YDR334W, strain swr1, stronger effect = lower value 1.02 | locus YDR335W, strain msn5, stronger effect = lower value 1.01 | locus YDR392W, strain spt3, stronger effect = lower value 1.03 | locus YEL003W, strain gim4, stronger effect = lower value 1 | locus YEL037C, strain rad23, stronger effect = lower value 1.01 | locus YEL061C, strain CIN8 (second series), stronger effect = lower value 1.01 | locus YER015W, strain faa2, stronger effect = lower value 1.01 | locus YER016W, strain bim1, stronger effect = lower value 1.01 | locus YER111C, strain swi4, stronger effect = lower value 1.02 | locus YER155C, strain BEM2 (second series), stronger effect = lower value 1.06 | locus YFR010W, strain ubp6, stronger effect = lower value 1.02 | locus YGL167C, strain pmr1, stronger effect = lower value 1.01 | locus YGL173C, strain kem1, stronger effect = lower value 1 | locus YGL227W, strain vid30, stronger effect = lower value 1.01 | locus YGL240W, strain doc1, stronger effect = lower value 1.01 | locus YGL253W, strain hxk2, stronger effect = lower value 0.998 | locus YHR013C, strain ard1, stronger effect = lower value 1 | locus YHR027C, strain rpn1, stronger effect = lower value 1.01 | locus YHR030C, strain SLT2, stronger effect = lower value 1.02 | locus YHR079C, strain IRE1, stronger effect = lower value 0.986 | locus YHR142W, strain chs7, stronger effect = lower value 0.992 | locus YJL092W, strain hpr5, stronger effect = lower value 1.01 | locus YJL095W, strain BCK1 (second series), stronger effect = lower value 1.01 | locus YJL095W, strain BCK1, stronger effect = lower value 1 | locus YJL115W, strain asf1, stronger effect = lower value 1.01 | locus YJL129C, strain trk1, stronger effect = lower value 0.988 | locus YJL154C, strain vps35, stronger effect = lower value 1.01 | locus YJL164C, strain tpk1, stronger effect = lower value 1.02 | locus YJL166W, strain qcr8, stronger effect = lower value 1.01 | locus YJR066W, strain TOR1, stronger effect = lower value 0.966 | locus YKL160W, strain elf1, stronger effect = lower value 1 | locus YKR026C, strain gcn3, stronger effect = lower value 0.992 | locus YKR091W, strain srl3, stronger effect = lower value 0.997 | locus YLL001W, strain dnm1, stronger effect = lower value 1.01 | locus YLL026W, stronger effect = lower value 1.01 | locus YLL041C, strain sdh2, stronger effect = lower value 1.01 | locus YLR027C, strain aat2, stronger effect = lower value 1.01 | locus YLR113W, strain HOG1, stronger effect = lower value 0.972 | locus YLR221C, strain rsa3, stronger effect = lower value 1.02 | locus YLR258W, strain gsy2, stronger effect = lower value 1.01 | locus YLR262C, strain YPT6 (second series), stronger effect = lower value 1.01 | locus YLR320W, strain mms22, stronger effect = lower value 1.01 | locus YLR342W, strain FKS1, stronger effect = lower value 1.01 | locus YLR357W, strain rsc2, stronger effect = lower value 0.973 | locus YLR370C, strain arc18, stronger effect = lower value 1.01 | locus YLR384C, strain iki3, stronger effect = lower value 1 | locus YML120C, strain ndi1, stronger effect = lower value 1.02 | locus YMR058W, strain fet3, stronger effect = lower value 1.01 | locus YMR125W, strain sto1, stronger effect = lower value 1.01 | locus YMR129W, stronger effect = lower value 1.01 | locus YMR205C, strain PFK2, stronger effect = lower value 0.998 | locus YMR231W, strain pep5, stronger effect = lower value 1 | locus YNL071W, strain lat1, stronger effect = lower value 1.01 | locus YNL183C, strain NPR1, stronger effect = lower value 0.978 | locus YNL209W, strain ssb2, stronger effect = lower value 1.01 | locus YNL248C, strain rpa49, stronger effect = lower value 1 | locus YNL322C, strain KRE1 (second series), stronger effect = lower value 1.01 | locus YNR049C, strain mso1, stronger effect = lower value 1.01 | locus YOR001W, strain rrp6, stronger effect = lower value 0.998 | locus YOR070C, strain gyp1, stronger effect = lower value 1.01 | locus YOR080W, strain dia2, stronger effect = lower value 1 | locus YOR083W, strain WHI5, stronger effect = lower value 1 | locus YOR106W, strain vam3, stronger effect = lower value 1 | locus YOR231W, strain MKK1, stronger effect = lower value 0.999 | locus YOR265W, strain rbl2, stronger effect = lower value 1.01 | locus YOR270C, strain vph1, stronger effect = lower value 0.991 | locus YOR290C, strain snf2, stronger effect = lower value 1.01 | locus YPL051W, strain arl3, stronger effect = lower value 1.01 | locus YPL078C, strain atp4, stronger effect = lower value 1 | locus YPL106C, strain sse1, stronger effect = lower value 1.04 | locus YPL240C, strain hsp82, stronger effect = lower value 1.01 | locus YPL256C, strain CLN2, stronger effect = lower value 1.02
